# High-throughput results deposited in PubChem BioAssay by National Center for Advancing Translational Sciences (NCATS).
# LDHA block: LDHA (human) enzyme inhibition; P00338; purified LDHA, NADH/diaphorase-resazurin fluorescence; hits give low values; activity change, % (values are at about 110 or 230 µM); actives 0.15% (n = 480,000); AID 1347041; in the data active = activity change below about -30%; inconclusive = mostly about -25% to -30%
#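 Human LDH5 at 2 nM final in Tris HCl pH 7.4 with 0.06 mM NADH and 0.2 mM pyruvate, reacted 5 minutes at room temperature. Remaining NADH coupled via diaphorase/resazurin; resorufin fluorescence read at 0 and 20 minutes, normalized to enzyme-free and DMSO wells.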
# IDH1 R132H inh: human IDH1 R132H inhibition; IDH1-R132H enzyme, NADPH consumption, diaphorase/resazurin fluorescence; O75874; Potency, µM (highest dose often 76.6 µM), actives largely listed as inhibitors; actives 0.093% (n = 390,000); also: nearly all actives have a fitted effect of over 65% in size
# Target sequence (O75874 whole entry R132H, stated change not applied): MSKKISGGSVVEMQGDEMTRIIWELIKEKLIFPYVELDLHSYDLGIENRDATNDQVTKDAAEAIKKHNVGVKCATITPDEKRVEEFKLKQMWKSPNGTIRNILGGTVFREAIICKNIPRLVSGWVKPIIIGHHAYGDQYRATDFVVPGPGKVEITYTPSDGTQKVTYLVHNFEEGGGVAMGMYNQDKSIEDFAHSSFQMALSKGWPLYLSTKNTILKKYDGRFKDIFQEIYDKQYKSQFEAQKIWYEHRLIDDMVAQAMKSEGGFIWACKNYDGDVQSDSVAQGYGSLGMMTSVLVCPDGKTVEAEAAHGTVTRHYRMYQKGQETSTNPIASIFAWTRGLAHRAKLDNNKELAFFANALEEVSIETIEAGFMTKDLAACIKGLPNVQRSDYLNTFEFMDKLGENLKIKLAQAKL
#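 IDH1-R132H (0.5 ug/mL dispensed) in pH 7.5 Tris buffer was preincubated 30 min with compound, then given a substrate mix of 0.016 mM NADPH and 2 mM alpha-KG for 80 min at room temperature; remaining NADPH was read by diaphorase/resazurin fluorescence.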
# TGFb SMAD3 inh: TGF-b pathway inhibition. Potency, µM (doses to about 46.1 µM), hits mostly inhibitors. HepG2 CAGA-GFP TGF-b/SMAD3 reporter, GFP fluorescence, 18 h; TGF-beta stimulated, 500 pg/mL final. actives 1.2% (n = 410,000); also: nearly all actives have a fitted effect of over 65% in size
#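 HEPG2 CAGA-GFP cells (1000/well, DMEM with 1% FBS) were pre-incubated 2 h at 37 degrees C, given compound by pin tool, then stimulated with TGF-beta at 500 pg/mL final for 18 h before per-cell GFP fluorescence imaging.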
# ATXN2 expr inh: inhibitors of ATXN2 expression. AID 1745845. HEK-293 ATXN2-luciferase reporter, luminescence, 24 h. Potency, µM (top dose mostly 57 µM), hits mostly inhibitors. actives 0.72% (n = 360,000); also: nearly all actives have a fitted effect of over 55% in size
#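 qHTS (up to 57 uM final) was run with 24 h compound exposure of reporter cells at 37 °C. Each well was multiplexed: SteadyGlo luminescence measured ATXN2-luciferase expression after a fluorogenic Gly-Phe-AFC viability readout (25 uM final).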
# ATXN viability: reduces viability in counter-screen for ATXN expression inhibitors; S2 cells (HEK-293 line with an ATXN2-luciferase reporter) viability, CellTiter-Fluor protease fluorescence, 24 h; Potency, µM (doses to about 56.7 µM), usual class: cytotoxic; actives 0.49% (n = 400,000); also: nearly all actives have a fitted effect of over 40% in size
# HepG2 tox: counter-screen for TGF-b inhibitors: cytotoxicity in HepG2 cells. HepG2 CAGA-GFP viability, ATP luminescence, 18 h. actives 0.76% (n = 410,000). AID 588856. Potency, µM (top dose mostly 46.1 µM), most hits filed as cytotoxic
#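 HepG2 CAGA-GFP cells (1000/well, DMEM with 1% FBS) received compound, then TGF-beta at 500 pg/mL final, and were incubated 18 hours at 37 degrees C. Viability was read by CellTiter-Glo luminescence. Media-only wells were set as complete cell-killing and DMSO as no toxicity.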
# Numbers stand for hits; . = inactive; ? = inconclusive; / = not tested or not shown; ! = not active in a repeat; [ ] = another dose, or the depositor's remark. Most compounds without a hit are left out; they make up all but 2.2% or so of the library. Unless noted, calls follow the shape of the dose curve; as a rule, active = well fitted curve in the direction sought with a large enough effect; inconclusive = small, poorly fitted or top-dose-only effect, or another doubt; inactive = no such curve, though single readings can be large; an effect the other way counts as inactive or inconclusive.
SMILES,LDHA block,IDH1 R132H inh,TGFb SMAD3 inh,ATXN2 expr inh,ATXN viability,HepG2 tox
COc1ccc(Nc2cc(C(=O)NCC(OC)OC)c3ccccc3n2)cc1,.,/,/,/,/,/
COCCNC(=O)C(c1cccs1)N(Cc1cccs1)C(=O)Cn1nnc2ccccc21 (configuration not stated),.,.,.,.,.,.
COc1ccc(C(C)=O)cc1COc1cccc2cccnc12,.,.,.,/,.,.
COc1cccc(/C=N/NC(=O)c2[nH]c(C)c(C(=O)N/N=C/c3cccc(OC)c3O)c2C)c1O,.,.,?,14µM,.,.
CC[C@@H](C)[C@H](NC(=O)OC(C)(C)C)c1nnc(S(=O)(=O)Cc2cc(C)ccc2C)o1,.,.,?,?,/,.
CCOc1ccc(/C=N/NC(=O)C(O)c2ccccc2)c(O)c1 (configuration not stated),.,.,.,32µM,.,.
Cc1onc(-c2ccccc2Cl)c1C(=O)c1ccccc1,.,.,.,.,.,.
CC1(Cc2ccccc2OC(F)(F)F)C(=O)Nc2c(Cl)ccc(Cl)c21 (configuration not stated),.,/,14.1µM,.,?,.
COc1ccc(CN2C(=O)C(=O)c3cc(C)ccc32)cc1OC,.,/,/,/,/,/
CCCc1cnc(Nc2nc(C(N)Cc3ccc(C(F)(F)F)cc3)cs2)nc1 (configuration not stated),.,/,?,.,/,11µM
COc1ccccc1N1CCN(/N=C/c2ccccc2C(=O)O)CC1,.,.,.,.,.,.
O=S(=O)(c1ccccc1)N1CCN=C1SCc1ccc(Cl)c(Cl)c1,.,.,.,.,.,.
Cc1ccc(N(C)S(=O)(=O)c2nnc(NC(=O)c3ccco3)s2)cc1,.,.,.,.,.,.
N#Cc1cc2c(nc1SCc1ccncc1)CCC2,.,.,12.6µM,.,.,.
CC(=O)OCC1=C(C(=O)O)N2C(=O)C(NC(=O)c3ccc(F)cc3)C2SC1 (configuration not stated),.,.,.,/,14µM,.
COc1ccc(CC(N)c2csc(NC(=O)c3ccccc3OC)n2)cc1 (configuration not stated),.,/,.,22.4µM,?,.
COc1ccccc1N1CCN(C2CCCN(C(=O)c3ccnc4ccc(C)cc34)C2)CC1 (configuration not stated),.,.,.,.,.,.
Cc1ccc(CCNC(=O)NCc2noc3ccccc23)cc1,.,.,.,.,.,.
CC(=O)c1cccc(NC(=O)c2c(C)nn(-c3ccccc3)c2Cl)c1,.,.,.,.,.,.
COc1ccc(/C=N/Nc2cc(C)nc3ccc(OC)cc23)c(OC)c1,.,.,10µM,?,/,.
CC(=O)NCC(=O)N1[C@H]2CC[C@H]1c1cc(Nc3ncc(C(F)(F)F)c(NC4CCC4)n3)ccc12,/,/,/,4.9µM,/,/
CCC(=O)NC(c1ccc(Cl)cc1Cl)c1ccc2cccnc2c1O (configuration not stated),.,.,?,5.6µM,.,.
COc1ccccc1N1CCN(c2ccnc3cc(Cl)ccc23)CC1,.,.,.,11µM,?,.
Cc1onc(-c2ccc3c(c2)OCO3)c1-c1ccc2[nH]ccc2c1,.,.,12.6µM,.,?,.
COc1ccccc1NC(=O)CSc1nnc(NC(=O)NC2CCCCC2)s1,.,.,18µM,/,/,.
SMILES,LDHA block,IDH1 R132H inh,TGFb SMAD3 inh,ATXN2 expr inh,ATXN viability,HepG2 tox
Cc1ccn2c(NC(=O)c3ccco3)c(-c3ccccc3)nc2c1,.,.,.,.,.,.
COc1ccc(/C=C2\C(=O)ON=C2c2ccccc2)cc1OC,-50.1,.,?,/,?,.
COc1cc(Br)cc(/C=N/NC(=O)Cc2ccc(C(F)(F)F)cc2[N+](=O)[O-])c1O,.,.,10µM,?,.,16µM
CCc1ccc2c(c1)C1(NN=C(c3ccc(C)cc3)S1)C(=O)N2 (configuration not stated),.,.,16µM,?,?,.
O=C(Nc1c(Cl)cc([N+](=O)[O-])cc1Cl)c1cc(Cl)cc(Cl)c1O,.,/,3.16µM,/,/,.
O=C(CCl)N(c1ccccc1)C1CCCCC1,.,.,?,?,?,18µM
CCCCCCCCCNC(=O)[C@H](NC(=O)COc1ccccc1)[C@@H]1NC(C(=O)OC)C(C)(C)S1 (some centres not stated),.,.,11µM,.,?,.
Cc1cc(Cl)ccc1NC(=O)CSc1nc2c(c(=O)[nH]1)CCC2,.,/,/,/,/,.
CCCCCCCCCCn1c2c(c(=N)c3c1CCC3)CCC2,.,.,13µM,?,?,.
CN(CCNC(=O)C1CCC(=O)N(Cc2ccc(Cl)cc2)C1)CCc1ccccc1 (configuration not stated),.,.,.,.,.,.
OC(c1cccc(Cl)c1)c1nc(-c2ccc(F)c(Cl)c2)cs1 (configuration not stated),.,/,?,.,.,.
COc1ccccc1-c1nnc(C2CCN(C(=O)c3ccc(C)cc3)CC2)o1,.,.,?,.,?,.
Cc1ccc2[nH]c(=O)c(C3C(C#N)=C(N)Oc4c3ccc3cccnc43)cc2c1 (configuration not stated),.,.,10µM,?,/,.
Cc1nc2ccc(NC(=O)c3cccc(S(=O)(=O)N(C)c4ccccc4)c3)cc2s1,.,.,?,28µM,?,.
Cc1ccc(N(CC(=O)NCCc2ccc(F)cc2)S(=O)(=O)c2ccc(Cl)c([N+](=O)[O-])c2)c(C)c1,.,.,?,?,?,11µM
COc1ccc(C(=O)N2CCCc3ccccc32)cc1Br,.,.,.,.,0.22µM,.
Cc1cccc(NC(=O)CSc2nc3ccccc3nc2N2CC(C)OC(C)C2)c1 (configuration not stated),.,.,?,.,?,.
Cc1ccc(S(=O)(=O)N2CCN(C(=O)CN3CCc4ccccc4C3)CC2)cc1,.,.,.,.,.,.
Cc1ccccc1C(=O)Nc1ccc2nc(SCCOc3ccccc3)sc2c1,.,.,.,.,.,.
CCC(=O)Nc1cc(C)ccc1NC(=O)c1cccs1,-31,/,/,/,/,/
Cc1ccccc1-c1cc(C(=O)O)c2ccccc2n1,.,/,/,/,/,/
Cc1ccc(SCC(=O)OCC(=O)N(CCC#N)c2ccccc2)cc1C,.,.,.,.,.,.
O=c1cnc2ccccc2n1Cc1ccc(Br)cc1,.,.,.,.,.,.
C=CC[C@H](CC(=O)N(CCO)Cc1ccccc1)C(=O)N[C@H](COC(=O)[C@@H](CC=C)Cc1ccc(F)cc1)C(C)(C)C,.,.,?,?,/,.
CC(C)N(c1ccccc1)c1ccc(NC(=O)CCl)cc1,.,.,?,?,26.7µM,.
N#CC1=C(N)OC2=C(CC/C2=C\c2ccccc2)C1c1ccccc1 (configuration not stated),.,.,.,.,/,.
COc1ccc(Nc2nc(=O)c3cc([N+](=O)[O-])ccc3s2)cc1,.,.,.,.,.,3.98µM
CCC(=O)N1CCc2cc(Br)cc(S(=O)(=O)CCC(=O)N3CCN(c4cccc(C)c4)C(C)C3)c21 (configuration not stated),.,.,?,.,?,.
